From the supplement of paper PMC12297408
Several values for one entry are separate records, joined by “and”; a condition that tells them apart may be missing. Equal values may be shown once. A number with no mark means an inactive call.

Tested on: Plasmodium falciparum NF54/iGP1_RE9H ulg8 stage V gametocytes
Assay: gametocyte viability (luciferase signal relative to DMSO control) (% of DMSO control); higher = less gametocytocidal activity, active = 50 or less
Conditions: exposure time: 72 h
How it was run: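 Compounds from 10 mM DMSO stocks were spotted at nanolitre scale into 96-well plates, and day-12 stage V NF54/iGP1_RE9Hulg8 gametocytes (~2.5% gametocytemia, 3% hematocrit; medium with 0.5% Albumax II) were added to reach 10 µM or 1 µM, one well per concentration. The plates were kept at 37 °C for 72 h. Luminescence was then read on an IVIS Lumina II after mixing 90 µl of culture with 10 µl D-luciferin (30 mg/ml). Viability values are relative to the plate's mean DMSO vehicle signal.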

SMILES	gametocyte viability (concentration: 1 µM)	gametocyte viability (concentration: 10 µM)
N#CC(=Cc1ccc(O)c(O)c1)C(=O)NCc1ccccc1	95.7	101
CCCS(=O)(=O)Nc1ccc(F)c(C(=O)c2c[nH]c3ncc(Cl)cc23)c1F	102	107
FC(F)(F)c1ccc(/C=C/c2nc(COc3ccc(CCCCn4ccnn4)cc3)co2)cc1 [Mubritinib (TAK 165)]	95.1	104
CC[C@@H]1C(=O)N(C)c2cnc(Nc3ccc(C(=O)N[C@H]4CC[C@H](N5CCN(CC6CC6)CC5)CC4)cc3OC)nc2N1C(C)C [BI6727 (Volasertib)]	84.9	61.9
O=C1NC(=O)/C(=C/c2ccc(-c3ccc(F)cc3O)o2)S1	100	110
Cc1cccc(-c2[nH]c(C(C)(C)C)nc2-c2ccc3nccnc3c2)n1	94.4	91.7
CC(C)c1cc(/C=C(\C#N)C(=O)NCCCc2ccccc2)cc(C(C)C)c1O	99.4	97.2
COc1cc(OC)c(/C=C/S(=O)(=O)Cc2ccc(OC)c(NCC(=O)O)c2)c(OC)c1	93.4	101
COc1cccc(-c2cc(=O)c3ccccc3o2)c1N	97.3 and 93.2	64.5 and 69.7
COc1cc(C=C(C#N)C(N)=O)cc(CSc2nc3ccccc3s2)c1O	111	113
CO[C@H]1C[C@@H]2CC[C@@H](C)[C@@](O)(O2)C(=O)C(=O)N2CCCC[C@H]2C(=O)O[C@H]([C@H](C)C[C@@H]2CC[C@@H](O)[C@H](OC)C2)CC(=O)[C@H](C)/C=C(\C)[C@@H](O)[C@@H](OC)C(=O)[C@H](C)C[C@H](C)/C=C/C=C/C=C/1C [Rapamycin (Sirolimus)]	99.3	79.7
